Reference: PubChem BioAssay (NCATS)
Values joined by “and” are separate entries in the source; they are usually repeats but may differ in a detail not shown here. Equal entries are not always repeated. Records with an inconclusive call do not appear. Entries that show only a call come without a potency. Active and inactive are the calls of the source. Unless noted, the call rests on the fitted dose curve; in most records, active means well fitted curve in the direction sought with a large enough effect; inconclusive means small, poorly fitted or top-dose-only effect, or another doubt; inactive means no such curve, though single readings can be large; an effect the other way counts as inactive or inconclusive.

Key:
[1] = NCATS anti-infectives library activity on HEK293 viability as a counter-qHTS vs the C. elegans viability qHTS (AID 1745854); details: HEK293 viability counter-screen; series mostly up to 41.8 µM; further: potency means the concentration at half of the fitted maximal effect
Summary of the method: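 CellTiter-Glo luminescence, read on a CCD imager, scored viability of HEK293 cells after 24 hr compound exposure at 37C. Library tested in several concentrations, 1:5 steps, up to 41.7 uM; digitonin served as control.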

[2] = NCATS anti-infectives library activity on the primary C. elegans qHTS viability assay (AID 1745855; calls by dose curve; further: potency means the concentration at half of the fitted maximal effect); details: C. elegans worm area imaging, day 7; series mostly up to 41.8 µM
Summary of the method: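 Titration-based screen in worms: eggs hatched overnight in M9, L1 larvae fed TOP10 capsules in S medium with compound, incubated 21 °C for 7 days; fluorescent objects gated by size and intensity at days 0, 3 and 7.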

[3] = target: Catechol O-methyltransferase (Homo sapiens) (UniProt P21964); experiment: Confirmatory Screen for Target Class Profiling of Small Molecule Inhibitors of Methyltransferases (AID 1745852; calls by dose curve; further: potency means the concentration at half of the fitted maximal effect); details: MTase-Glo luminescence, SAH detection, recombinant enzyme; measured here: COMT max response; stronger effect = lower value
[4] = target: Guanidinoacetate N-methyltransferase (Homo sapiens) (UniProt Q14353); experiment: as above; details: MTase-Glo luminescence, SAH detection, recombinant enzyme; activity change, negative = inhibition: at 57.3 µM (top of the series)
[5] = target: Nicotinamide N-methyltransferase (Homo sapiens) (UniProt P40261); experiment: as above; details: MTase-Glo luminescence, SAH detection, recombinant enzyme; measured here: NNMT max response; stronger effect = lower value
[6] = target: Phenylethanolamine N-methyltransferase (Homo sapiens) (UniProt P11086); experiment: as above; details: MTase-Glo luminescence, SAH detection, recombinant enzyme; measured here: PNMT max response; stronger effect = lower value
[7] = target: Rap guanine nucleotide exchange factor 4 (Homo sapiens) (UniProt Q8WZA2); experiment: Confirmatory qHTS for antagonist of cAMP-regulated guanine nucleotide exchange factor 4 (EPAC2) (AID 1645885); details: EPAC2 Rap1B-BODIPY-GDP exchange fluorescence, biochemical; series mostly up to 114 µM; further: nearly all actives have a fitted effect of over 25% in size; further: potency means the concentration at half of the fitted maximal effect
[8] = target: Rap guanine nucleotide exchange factor 3 (Homo sapiens) (UniProt O95398); experiment: Counterscreen qHTS for antagonist of cAMP-regulated guanine nucleotide exchange factor 3 (EPAC1) (AID 1645888); details: Rap1B-BODIPY-GDP nucleotide exchange, fluorescence; series mostly up to 154 µM;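 further: fluorescence loss as bound BODIPY-GDP is released from Rap1B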
Summary of the method: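 Measured: fluorescence of BODIPY-GDP bound to Rap1B, which falls as exchange proceeds. Conditions include 50 uM competing GDP, 5 and 30 min reads, and a later cAMP challenge for antagonist detection.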

[9] = target: Rap guanine nucleotide exchange factor 3 (Homo sapiens) (UniProt O95398); experiment: Counterscreen qHTS for agonist of cAMP-regulated guanine nucleotide exchange factor 3 (EPAC1) (AID 1645889); details: EPAC1 Rap1B-BODIPY-GDP exchange, fluorescence; series mostly up to 154 µM; further: nearly all actives have a fitted effect of over 40% in size; further: potency means the concentration at half of the fitted maximal effect
From the text: Assay Provider (PI): Xiaodong Cheng Ph.D. The University of Texas Medical Branch, […], TX MLPCN Grant: NS066510 In multi-cellular eukaryotic organisms, the effects of cAMP are transduced by two ubiquitously-expressed intracellular cAMP receptors, the classic protein kinase A/cAMP-dependent protein kinase (PKA/cAPK) and the more recently discovered exchange protein directly activated by cAMP/cAMP-regulated guanine nucleotide exchange factor (EPAC/cAMP-GEF). Both PKA and EPAC are ubiquitously expressed in all tissues, and an increase in intracellular cAMP levels will lead to the activation of both PKA and EPAC. […] This qHTS will be used to screen the Molecular Libraries Small Molecule Repository (MLSMR) as a concentration-titration series using the NCGC unique quantitative screening (qHTS) platform to find activators for EPAC1. […] Activators are identified by monitoring the change in fluorescence signal as the exchanged free BODIPY-GDP has a reduced fluorescence compared to Rap1-bound BODIPY-GDP. […]
EPAC1 Counterscreen PROTOCOL TABLE SEQUENCE No. (e.g., 1, 2, 3, etc.); […] […] Fluorescence. (Read 1), Ex/Em = 480 nm / 540 nm. […] Fluorescence. (Read 2), Ex/Em = 480 nm/ 540 nm. […] Fluorescence. (Read 3), Ex/Em = 480 nm / 540 nm. […] Fluorescence. (Read 4), Ex/Em = 480 nm / 540 nm. […]

[10] = Viability counterscreen for antagonist of constitutive androstane receptor (CAR) against the NCATS DSHEA and TCM libraries (AID 1794837); details: CAR reporter cell line viability counterscreen, qHTS; series mostly up to 40 µM;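 further: compound exposure lasted 24 h before viability reading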
From the text: Assay Development and Screening Technology Laboratory (ADST)
National Center for Advancing Translational Sciences (NCATS), Rockville, MD
National Institute of Health (NIH), Bethesda, Maryland
Dietary Supplements and Natural Products have minor oversight of their safety and efficacy. We assembled a collection of Dietary Supplements and Natural Products (DSNP) as well as Traditional Chinese Medicinal (TCM) Plant extracts, which were screened against an in vitro panel of assays, including a liver cytochrome p450 enzyme panel, CAR/PXR signaling pathways, and P-gp transporter assays, to assess their activity. This pipeline facilitated the interrogation of Natural Product-Drug Interaction (NaPDI) through prominent metabolizing pathways. In addition, we compared the activity profiles of the DSNP/TCM substances with those of an approved drug collection. […] Overall, we highlight four significant bioactivity profiles (measured by p-values) as examples of this prediction. […]
8; Detector 1; Fluorescence intensity; ViewLux plate reader (excitation 405 nm, emission 540 nm). […]
11; Detector 2; Luminescence intensity; ViewLux. […]
8. Fluorescence intensity (Ex/Em = 405 nm/540 nm) is obtained using the ViewLux plate reader to determine cell viability. […]
10. Luminescence intensity is read using the ViewLux detector. […]

Sequence of Nicotinamide N-methyltransferase (Homo sapiens) (P40261 whole entry, looked up): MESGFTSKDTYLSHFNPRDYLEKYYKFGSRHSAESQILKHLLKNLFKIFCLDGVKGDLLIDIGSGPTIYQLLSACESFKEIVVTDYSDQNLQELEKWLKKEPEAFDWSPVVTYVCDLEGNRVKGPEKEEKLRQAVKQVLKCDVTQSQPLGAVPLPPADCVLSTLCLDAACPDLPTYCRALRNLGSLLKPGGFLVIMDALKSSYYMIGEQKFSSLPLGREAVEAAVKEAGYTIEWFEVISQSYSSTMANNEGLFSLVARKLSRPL
Sequence of Catechol O-methyltransferase (Homo sapiens) (P21964 whole entry, looked up): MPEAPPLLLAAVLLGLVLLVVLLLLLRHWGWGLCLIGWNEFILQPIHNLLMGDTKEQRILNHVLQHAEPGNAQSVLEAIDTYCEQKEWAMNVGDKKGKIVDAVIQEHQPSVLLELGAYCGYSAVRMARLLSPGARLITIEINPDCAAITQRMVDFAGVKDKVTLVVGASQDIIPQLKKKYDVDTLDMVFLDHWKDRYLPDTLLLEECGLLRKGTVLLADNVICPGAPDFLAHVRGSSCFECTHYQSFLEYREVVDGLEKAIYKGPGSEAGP
Sequence of Rap guanine nucleotide exchange factor 3 (Homo sapiens) (O95398 whole entry, looked up): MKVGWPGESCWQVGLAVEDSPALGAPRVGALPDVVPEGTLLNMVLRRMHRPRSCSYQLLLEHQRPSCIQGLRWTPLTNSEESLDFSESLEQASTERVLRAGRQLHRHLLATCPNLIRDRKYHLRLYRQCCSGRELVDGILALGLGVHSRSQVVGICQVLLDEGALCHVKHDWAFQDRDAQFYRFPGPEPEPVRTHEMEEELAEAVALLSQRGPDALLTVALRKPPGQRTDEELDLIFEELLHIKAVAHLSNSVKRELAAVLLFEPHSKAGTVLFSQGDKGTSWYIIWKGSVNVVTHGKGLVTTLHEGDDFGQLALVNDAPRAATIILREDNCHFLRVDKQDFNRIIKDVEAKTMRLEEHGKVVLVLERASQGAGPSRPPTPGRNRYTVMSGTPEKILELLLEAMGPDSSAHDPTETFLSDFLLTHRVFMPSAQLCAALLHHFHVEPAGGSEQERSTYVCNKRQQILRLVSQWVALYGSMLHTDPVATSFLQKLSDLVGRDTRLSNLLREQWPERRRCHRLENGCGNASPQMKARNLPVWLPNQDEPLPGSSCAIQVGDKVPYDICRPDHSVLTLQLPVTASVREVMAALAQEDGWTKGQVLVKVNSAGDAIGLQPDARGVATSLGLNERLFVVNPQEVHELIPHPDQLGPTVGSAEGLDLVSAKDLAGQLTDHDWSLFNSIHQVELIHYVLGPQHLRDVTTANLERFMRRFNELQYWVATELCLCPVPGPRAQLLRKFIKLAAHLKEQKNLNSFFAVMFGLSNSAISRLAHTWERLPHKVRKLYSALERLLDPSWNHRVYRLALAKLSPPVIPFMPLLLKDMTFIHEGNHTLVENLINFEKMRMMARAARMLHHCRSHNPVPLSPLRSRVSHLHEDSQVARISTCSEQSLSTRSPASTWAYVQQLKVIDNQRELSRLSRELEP
Sequence of Rap guanine nucleotide exchange factor 4 (Homo sapiens) (Q8WZA2 whole entry, looked up): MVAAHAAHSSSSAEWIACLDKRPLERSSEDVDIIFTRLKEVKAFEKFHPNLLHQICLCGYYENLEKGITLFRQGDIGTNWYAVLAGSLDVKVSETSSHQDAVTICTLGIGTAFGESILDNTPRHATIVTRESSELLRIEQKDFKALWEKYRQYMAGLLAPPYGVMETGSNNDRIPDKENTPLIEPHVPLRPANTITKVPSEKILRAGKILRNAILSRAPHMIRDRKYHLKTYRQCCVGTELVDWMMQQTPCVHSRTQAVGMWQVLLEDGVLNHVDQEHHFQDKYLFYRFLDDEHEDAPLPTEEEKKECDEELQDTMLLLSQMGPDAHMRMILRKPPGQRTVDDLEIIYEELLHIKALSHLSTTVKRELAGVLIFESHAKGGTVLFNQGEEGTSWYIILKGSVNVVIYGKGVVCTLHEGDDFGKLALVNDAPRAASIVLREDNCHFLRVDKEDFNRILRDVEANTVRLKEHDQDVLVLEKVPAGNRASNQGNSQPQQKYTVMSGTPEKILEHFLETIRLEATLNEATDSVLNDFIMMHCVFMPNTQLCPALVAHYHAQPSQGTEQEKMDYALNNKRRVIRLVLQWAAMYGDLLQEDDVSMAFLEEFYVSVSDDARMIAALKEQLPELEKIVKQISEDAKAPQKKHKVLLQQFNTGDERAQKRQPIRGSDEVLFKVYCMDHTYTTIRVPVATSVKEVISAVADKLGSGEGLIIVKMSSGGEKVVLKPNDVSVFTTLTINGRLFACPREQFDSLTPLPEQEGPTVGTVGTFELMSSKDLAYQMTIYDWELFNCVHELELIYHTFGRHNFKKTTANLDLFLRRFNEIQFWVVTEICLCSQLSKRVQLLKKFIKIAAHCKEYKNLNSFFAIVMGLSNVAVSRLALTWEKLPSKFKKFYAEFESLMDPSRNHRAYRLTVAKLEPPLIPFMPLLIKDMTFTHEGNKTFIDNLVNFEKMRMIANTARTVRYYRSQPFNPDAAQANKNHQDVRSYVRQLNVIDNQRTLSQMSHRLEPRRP
Sequence of Phenylethanolamine N-methyltransferase (Homo sapiens) (P11086 whole entry, looked up): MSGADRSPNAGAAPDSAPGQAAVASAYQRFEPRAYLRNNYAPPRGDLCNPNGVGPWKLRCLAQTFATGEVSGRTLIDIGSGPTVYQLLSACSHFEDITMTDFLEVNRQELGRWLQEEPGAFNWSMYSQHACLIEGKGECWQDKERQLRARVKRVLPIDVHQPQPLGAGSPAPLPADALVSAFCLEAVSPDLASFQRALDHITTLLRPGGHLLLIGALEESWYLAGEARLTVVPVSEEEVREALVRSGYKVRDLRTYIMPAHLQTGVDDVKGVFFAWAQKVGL

SMILES: C[C@H]1c2cccc(O)c2C(O)=C2C(=O)[C@]3(O)C(O)=C(C(N)=O)C(=O)[C@@H](N(C)C)[C@@H]3[C@@H](O)[C@@H]21
- Potency [1]: inactive
- Potency [2]: 1.15 µM (active)

SMILES: Nc1ccn([C@H]2CC[C@@H](CO)O2)c(=O)n1
- Potency [1]: inactive

SMILES: CC(=O)OCC(CCn1cnc2cnc(N)nc21)COC(C)=O
- Potency [1]: inactive
- Potency [2]: inactive

SMILES: Cn1ccc2cc3c(cc21)CCN3C(=O)Nc1cccnc1
- activity [3]: -1.14%
- activity change, negative = inhibition [4]: -1.78%
- activity [5]: -11.7%
- activity [6]: 1.53%

SMILES: Cc1cn([C@H]2C=C[C@@H](CO)O2)c(=O)[nH]c1=O
- Potency [1]: inactive

SMILES: CN1CCN(CCCN2c3ccccc3Sc3ccc(Cl)cc32)CC1
- Potency [7]: 35 µM (active)

SMILES: NC12CC3CC(CC(C3)C1)C2
- Potency [1]: inactive

SMILES: CCOC(=O)Nc1ccc(NCc2ccc(F)cc2)nc1N
- Potency [7]: inactive
- outcome [8]: inactive
- Potency [9]: 4.47 µM (active)

SMILES: CC1(C)O[C@H]2CC(=O)OC[C@]23[C@H]2CC[C@@]4(C)[C@H](c5ccoc5)OC(=O)[C@H]5O[C@]54[C@]2(C)C(=O)C[C@@H]13
- Potency [1]: inactive

SMILES: O=C1c2c(O)ccc(O)c2C(=O)c2c(NCCNCCO)ccc(NCCNCCO)c21
- Potency [1]: 12.6 µM (active)

SMILES: CC(C)(C)C(=O)Oc1ccc(S(=O)(=O)Nc2ccccc2C(=O)NCC(=O)O)cc1
- Potency [1]: inactive

SMILES: NCCS(=O)(=O)O
- Potency [7]: inactive

SMILES: Clc1ccccc1C(c1ccccc1)(c1ccccc1)n1ccnc1
- Potency [7]: 9.87 µM (active) and 5.3 µM (active)
- activity change, negative = inhibition [8]: 6.78% [at 30.8 µM] (inactive)

SMILES: Nc1nc2c(ncn2COC(CO)CO)c(=O)[nH]1
- Potency [1]: inactive

SMILES: Cc1ccc(C(=O)Nc2ccc(S(=O)(=O)O)c3cc(S(=O)(=O)O)cc(S(=O)(=O)O)c23)cc1NC(=O)c1cccc(NC(=O)Nc2cccc(C(=O)Nc3cc(C(=O)Nc4ccc(S(=O)(=O)O)c5cc(S(=O)(=O)O)cc(S(=O)(=O)O)c45)ccc3C)c2)c1
- activity [3]: 5.77%
- activity change, negative = inhibition [4]: 2.65%
- activity [5]: -4.38%
- activity [6]: 6.94%

SMILES: COc1ccc(C2CNC(=O)C2)cc1OC1CCCC1 (stereo not given)
- Potency [1]: inactive

SMILES: CC(C)Cc1ccc(C(C)C(=O)O)cc1 (stereo not given)
- Potency [1]: inactive

SMILES: O=c1[nH]cc(F)c(=O)[nH]1
- Potency [1]: inactive
- Potency [2]: 6.48 µM (active)

SMILES: NS(=O)(=O)c1cc2c(cc1Cl)NCNS2(=O)=O
- Potency [1]: inactive

SMILES: CN(C)CCC=C1c2ccccc2C=Cc2ccccc21
- activity [3]: 7.28%
- Potency [4]: 0.0039 µM (active)
- activity [5]: -9.28%
- activity [6]: 7.91%

SMILES: O=C(CCCN1CCC(O)(c2ccc(Cl)cc2)CC1)c1ccc(F)cc1
- Potency [1]: inactive
- Potency [2]: inactive

SMILES: CN(C)C(=O)C(CCN1CCC(O)(c2ccc(Cl)cc2)CC1)(c1ccccc1)c1ccccc1
- activity [3]: -5.52%
- activity change, negative = inhibition [4]: 6.23%
- activity [5]: -39.1%
- activity [6]: -5.06%
- Potency [2]: inactive

SMILES: COC(=O)Nc1nc2ccc(C(=O)c3cccs3)cc2[nH]1
- Potency [7]: inactive

SMILES: OCCN1CCN(CCCN2c3ccccc3Sc3ccc(C(F)(F)F)cc32)CC1
- Potency [7]: 44.1 µM (active)
- activity [3]: -1.96%
- Potency [4]: 0.0306 µM (active)
- activity [5]: -64.7%
- activity [6]: -1.22%
- Potency [2]: inactive

SMILES: CC[C@@]1(O)C(=O)OCc2c1cc1n(c2=O)Cc2cc3c(CN(C)C)c(O)ccc3nc2-1
- Potency [7]: inactive

SMILES: OCCN(CCO)c1nc(N2CCCCC2)c2nc(N(CCO)CCO)nc(N3CCCCC3)c2n1
- Potency [7]: inactive
- outcome [8]: inactive
- Potency [1]: inactive
- Potency [2]: 0.816 µM (active)

SMILES: Cc1cn([C@H]2C[C@H](N=[N+]=[N-])[C@@H](CO)O2)c(=O)[nH]c1=O
- Potency [1]: inactive

SMILES: O=c1c(O)c(-c2ccc(O)c(O)c2)oc2cc(O)cc(O)c12
- Potency [7]: 75.7 µM (active)
- outcome [8]: inactive
- Potency [9]: inactive

SMILES: CN(C)CCCN1c2ccccc2CCc2ccc(Cl)cc21
- Potency [1]: inactive

SMILES: NC(=O)NO
- Potency [1]: inactive

SMILES: Cn1c(=O)c2c(ncn2C)n(C)c1=O
- outcome [10]: inactive

SMILES: CC(C)(Oc1ccc(C2CC2(Cl)Cl)cc1)C(=O)O (stereo not given)
- Potency [1]: inactive

SMILES: COc1cc2nc(N3CCN(C(=O)C4COc5ccccc5O4)CC3)nc(N)c2cc1OC (stereo not given)
- Potency [1]: inactive
- Potency [2]: 23 µM (active)

SMILES: COc1ccccc1OCC(O)CN1CCN(CC(=O)Nc2c(C)cccc2C)CC1 (stereo not given)
- Potency [1]: inactive
